# From PubChem BioAssay (NCI)
# This is part of a sample that, as a whole, favours compounds with a hit. Of some 79,000 tested, about 15% had one in any assay. Values without a mark were called inactive. Activity calls are given as the source filed them. Rule as the data show it: active = growth inhibition above about 70%; inactive = the rest.
# What was measured:
# [1] = NCI Yeast Anticancer Drug Screen. Data for the rad52 strain (AID 147);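 also: 0% = growth of vehicle-treated control cultures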; conditions: S. cerevisiae rad52 mutant growth inhibition, hits give high values
# Procedure, shortened: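 Growth of repair-deficient yeast cells was compared between compound-treated and vehicle-treated cultures to give percent inhibition.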
# [2] = NCI Yeast Anticancer Drug Screen. Data for the wt1 strain (AID 149);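 also: 0% = growth of vehicle-treated wt1 cultures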; conditions: S. cerevisiae wt1 strain (SPY 50644) growth inhibition, hits give high values
# Procedure, shortened: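 Vehicle-normalised growth inhibition; strain wt1; compound exposure.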
# [3] = NCI Yeast Anticancer Drug Screen. Data for the rad50EPP+ strain (AID 151);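 also: 0% = growth of vehicle-treated control cultures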; conditions: S. cerevisiae rad50 mutant strain, hits give high values
# Procedure, shortened: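 Measured: growth inhibition of rad50EPP+ yeast. Reference: vehicle-treated controls. Screen uses strains with defined genetic alterations in DNA damage repair or cell cycle control.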
# [4] = NCI Yeast Anticancer Drug Screen. Data for the mgt1 strain (AID 153); conditions: S. cerevisiae mgt1 mutant growth inhibition, hits give high values
# Procedure, shortened: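 Compounds were applied to mgt1 mutant yeast, and growth was then compared against vehicle-treated control cultures to give percent inhibition.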
# [5] = NCI Yeast Anticancer Drug Screen. Data for the rad50 strain (AID 155);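 also: 0% = growth of vehicle-only cultures of the same strain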; conditions: S. cerevisiae rad50 strain growth inhibition, hits give high values
# Procedure, shortened: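 A DNA repair-deficient yeast mutant serves as the test organism; compound-induced growth inhibition is calculated against vehicle-treated cells.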
# [6] = NCI Yeast Anticancer Drug Screen. Data for the mec2-1 strain (AID 157); conditions: S. cerevisiae mec2-1 strain, hits give high values
# Procedure, shortened: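 Compounds were applied to mec2-1 yeast cells. Their growth was then compared with that of vehicle-treated cultures to give growth inhibition.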
# [7] = NCI Yeast Anticancer Drug Screen. Data for the rad14 strain (AID 159);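 also: 0% = growth of vehicle-treated control cultures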; conditions: S. cerevisiae rad14 strain growth inhibition, hits give high values
# Procedure, shortened: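 Vehicle-treated cultures served as the baseline for growth inhibition of a DNA repair-mutant yeast strain exposed to each compound.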
# [8] = NCI Yeast Anticancer Drug Screen. Data for the sgs1 mgt1 strain (AID 161);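 also: 0% = growth of cultures given vehicle only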; conditions: S. cerevisiae sgs1 mgt1 strain, hits give high values
# Procedure, shortened: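 Yeast cells carrying a defined DNA-repair defect were exposed to test compounds. Growth inhibition was measured relative to vehicle-treated controls.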
# [9] = NCI Yeast Anticancer Drug Screen. Data for the CLN2oe strain (AID 163);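 also: 0% = growth of vehicle-only control cultures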; conditions: S. cerevisiae CLN2oe strain, hits give high values
# Procedure, shortened: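 Cells of an engineered yeast line with disturbed cell-cycle regulation are treated with compound. Inhibition of growth is then calculated relative to the vehicle-treated reference.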
# [10] = NCI Yeast Anticancer Drug Screen. Data for the cln2 rad14 strain (AID 165);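 also: 0% = growth equal to vehicle treated cultures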; conditions: S. cerevisiae cln2 rad14 strain, hits give high values
# Procedure, shortened: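 Strain: cln2 rad14 yeast, altered in cell cycle control and DNA damage repair. Read-out: growth inhibition vs vehicle.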
# [11] = NCI Yeast Anticancer Drug Screen. Data for the bub3 strain (AID 167); conditions: S. cerevisiae bub3 mutant strain, hits give high values
# Procedure, shortened: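 Inhibition values come from growth of compound-treated mutant yeast normalised to vehicle-treated controls.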
# [12] = NCI Yeast Anticancer Drug Screen. Data for the wt2 strain (AID 169);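 also: 0% = growth of vehicle-treated yeast cultures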; conditions: S. cerevisiae wt2 strain growth inhibition, hits give high values
# Procedure, shortened: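 Growth of compound-treated yeast is measured and expressed as inhibition relative to vehicle-only controls.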
# [13] = NCI Yeast Anticancer Drug Screen. Data for the mlh1 strain (AID 171);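 also: 0% = growth of vehicle-treated control cultures of the same strain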; conditions: S. cerevisiae mlh1 strain growth inhibition, hits give high values
# Procedure, shortened: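 Test agents were incubated with yeast bearing a defined DNA damage repair or cell cycle control alteration; values are growth inhibition normalised to vehicle-treated cultures.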
# [14] = NCI Yeast Anticancer Drug Screen. Data for the sgs1 strain (AID 173);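 also: 0% = growth of vehicle-only control cultures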; conditions: S. cerevisiae sgs1 mutant, hits give high values
# Procedure, shortened: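 Strain with an altered DNA repair or cell cycle pathway exposed to compound. Growth then measured. Value = inhibition versus vehicle control.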
# [15] = NCI Yeast Anticancer Drug Screen. Data for the mlh1 rad18 strain (AID 175); conditions: S. cerevisiae mlh1 rad18 strain growth inhibition, hits give high values
# Procedure, shortened: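 A repair-deficient yeast strain is exposed to test compound, and growth is scored relative to vehicle-treated controls.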
# [16] = NCI Yeast Anticancer Drug Screen. Data for the rad18 strain (AID 177); conditions: S. cerevisiae rad18 mutant growth inhibition, hits give high values
# Procedure, shortened: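 DNA-repair-defective yeast; compound treatment; growth inhibition scored against vehicle.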
# [17] = at 5.0 µM (retest, dose inferred, filed as 0.5)
# [18] = at 50.0 µM (retest, dose inferred, filed as 5.0)
smiles,measurement,setting,value
N#Cc1nc(Nc2ccc(Cl)cc2)sc1N,growth inhibition,[1]; at 1.2 µM,-33%
same,growth inhibition,[1]; at 3.7 µM,-29%
same,growth inhibition,[1]; at 11.0 µM,-25%
same,growth inhibition,[1]; at 33.0 µM,32%
same,growth inhibition,[1]; at 100.0 µM,80% (active)
same,growth inhibition,[2]; at 1.2 µM,-6%
same,growth inhibition,[2]; at 3.7 µM,-4%
same,growth inhibition,[2]; at 11.0 µM,-16%
same,growth inhibition,[2]; at 33.0 µM,41%
same,growth inhibition,[2]; at 100.0 µM,73% (active)
same,growth inhibition,[3]; at 1.2 µM,-36%
same,growth inhibition,[3]; at 3.7 µM,-27%
same,growth inhibition,[3]; at 11.0 µM,-17%
same,growth inhibition,[3]; at 33.0 µM,-1%
same,growth inhibition,[3]; at 100.0 µM,36%
same,growth inhibition,[4]; at 1.2 µM,-6%
same,growth inhibition,[4]; at 3.7 µM,-10%
same,growth inhibition,[4]; at 11.0 µM,1%
same,growth inhibition,[4]; at 33.0 µM,80% (active)
same,growth inhibition,[4]; at 100.0 µM,94% (active)
same,growth inhibition,[5]; at 1.2 µM,-4%
same,growth inhibition,[5]; at 3.7 µM,-9%
same,growth inhibition,[5]; [17],18%
same,growth inhibition,[5]; at 11.0 µM,-1%
same,growth inhibition,[5]; at 33.0 µM,27%
same,growth inhibition,[5]; [18],-8%
same,growth inhibition,[5]; at 50.0 µM,89.2% (active)
same,growth inhibition,[5]; at 100.0 µM,61%
same,growth inhibition,[6]; at 1.2 µM,-37%
same,growth inhibition,[6]; at 3.7 µM,-8%
same,growth inhibition,[6]; [17],8%
same,growth inhibition,[6]; at 11.0 µM,-15%
same,growth inhibition,[6]; at 33.0 µM,19%
same,growth inhibition,[6]; [18],53%
same,growth inhibition,[6]; at 50.0 µM,36.1%
same,growth inhibition,[6]; at 100.0 µM,42%
same,growth inhibition,[7]; at 1.2 µM,-31%
same,growth inhibition,[7]; at 3.7 µM,-19%
same,growth inhibition,[7]; at 11.0 µM,-16%
same,growth inhibition,[7]; at 33.0 µM,34%
same,growth inhibition,[7]; at 100.0 µM,91% (active)
same,growth inhibition,[8]; [17],9%
same,growth inhibition,[8]; [18],30%
same,growth inhibition,[8]; at 50.0 µM,76.2% (active)
same,growth inhibition,[9]; at 1.2 µM,25%
same,growth inhibition,[9]; at 3.7 µM,20%
same,growth inhibition,[9]; at 11.0 µM,27%
same,growth inhibition,[9]; at 33.0 µM,58%
same,growth inhibition,[9]; at 100.0 µM,44%
same,growth inhibition,[10]; [17],39%
same,growth inhibition,[10]; [18],92% (active)
same,growth inhibition,[10]; at 50.0 µM,84.6% (active)
same,growth inhibition,[11]; at 1.2 µM,18%
same,growth inhibition,[11]; at 3.7 µM,23%
same,growth inhibition,[11]; [17],10%
same,growth inhibition,[11]; at 11.0 µM,17%
same,growth inhibition,[11]; at 33.0 µM,32%
same,growth inhibition,[11]; [18],70% (active)
same,growth inhibition,[11]; at 50.0 µM,86% (active)
same,growth inhibition,[11]; at 100.0 µM,94% (active)
same,growth inhibition,[12]; at 1.2 µM,-20%
same,growth inhibition,[12]; at 3.7 µM,-36%
same,growth inhibition,[12]; at 11.0 µM,-20%
same,growth inhibition,[12]; at 33.0 µM,81% (active)
same,growth inhibition,[12]; at 100.0 µM,84% (active)
same,growth inhibition,[13]; at 1.2 µM,1%
same,growth inhibition,[13]; at 3.7 µM,27%
same,growth inhibition,[13]; at 11.0 µM,21%
same,growth inhibition,[13]; at 33.0 µM,64%
same,growth inhibition,[13]; at 100.0 µM,94% (active)
same,growth inhibition,[14]; at 1.2 µM,-20%
same,growth inhibition,[14]; at 3.7 µM,-13%
same,growth inhibition,[14]; at 11.0 µM,-2%
same,growth inhibition,[14]; at 33.0 µM,-1%
same,growth inhibition,[14]; at 100.0 µM,40%
same,growth inhibition,[15]; [17],-29%
same,growth inhibition,[15]; [18],-24%
same,growth inhibition,[15]; at 50.0 µM,49.9%
same,growth inhibition,[16]; at 1.2 µM,-17%
same,growth inhibition,[16]; at 3.7 µM,-17%
same,growth inhibition,[16]; at 11.0 µM,-3%
same,growth inhibition,[16]; at 33.0 µM,44%
same,growth inhibition,[16]; at 100.0 µM,91% (active)
OC(CC(O)(C(F)(F)F)C(F)(F)F)c1ccc(C(O)CC(O)(C(F)(F)F)C(F)(F)F)cc1 (stereo unspecified),growth inhibition,[1]; at 1.2 µM,47%
same,growth inhibition,[1]; at 3.7 µM,64%
same,growth inhibition,[1]; at 11.0 µM,95% (active)
same,growth inhibition,[1]; at 33.0 µM,99% (active)
same,growth inhibition,[1]; at 100.0 µM,99% (active)
same,growth inhibition,[2]; at 1.2 µM,23%
same,growth inhibition,[2]; at 3.7 µM,32%
same,growth inhibition,[2]; at 11.0 µM,94% (active)
same,growth inhibition,[2]; at 33.0 µM,99% (active)
same,growth inhibition,[2]; at 100.0 µM,100% (active)
same,growth inhibition,[3]; at 1.2 µM,-2%
same,growth inhibition,[3]; at 3.7 µM,0%
same,growth inhibition,[3]; at 11.0 µM,9%
same,growth inhibition,[3]; at 33.0 µM,25%
same,growth inhibition,[3]; at 100.0 µM,60%
same,growth inhibition,[4]; at 1.2 µM,22%
same,growth inhibition,[4]; at 3.7 µM,22%
same,growth inhibition,[4]; at 11.0 µM,91% (active)
same,growth inhibition,[4]; at 33.0 µM,99% (active)
same,growth inhibition,[4]; at 100.0 µM,99% (active)
same,growth inhibition,[5]; at 1.2 µM,35%
same,growth inhibition,[5]; at 3.7 µM,50%
same,growth inhibition,[5]; [17],36%
same,growth inhibition,[5]; at 11.0 µM,92% (active)
same,growth inhibition,[5]; at 33.0 µM,98% (active)
same,growth inhibition,[5]; [18],100% (active)
same,growth inhibition,[5]; at 50.0 µM,99% (active)
same,growth inhibition,[5]; at 100.0 µM,92% (active)
same,growth inhibition,[6]; at 1.2 µM,18%
same,growth inhibition,[6]; at 3.7 µM,38%
same,growth inhibition,[6]; [17],42%
same,growth inhibition,[6]; at 11.0 µM,94% (active)
same,growth inhibition,[6]; at 33.0 µM,99% (active)
same,growth inhibition,[6]; [18],100% (active)
same,growth inhibition,[6]; at 50.0 µM,99.5% (active)
same,growth inhibition,[6]; at 100.0 µM,99% (active)
same,growth inhibition,[7]; at 1.2 µM,26%
same,growth inhibition,[7]; at 3.7 µM,19%
same,growth inhibition,[7]; at 11.0 µM,95% (active)
same,growth inhibition,[7]; at 33.0 µM,99% (active)
same,growth inhibition,[7]; at 100.0 µM,99% (active)
same,growth inhibition,[8]; [17],26%
same,growth inhibition,[8]; [18],100% (active)
same,growth inhibition,[8]; at 50.0 µM,99.5% (active)
same,growth inhibition,[9]; at 1.2 µM,3%
same,growth inhibition,[9]; at 3.7 µM,68%
same,growth inhibition,[9]; at 11.0 µM,99% (active)
same,growth inhibition,[9]; at 33.0 µM,99% (active)
same,growth inhibition,[9]; at 100.0 µM,100% (active)
same,growth inhibition,[10]; [17],68%
same,growth inhibition,[10]; [18],100% (active)
same,growth inhibition,[10]; at 50.0 µM,99.2% (active)
same,growth inhibition,[11]; at 1.2 µM,-2%
same,growth inhibition,[11]; at 3.7 µM,37%
same,growth inhibition,[11]; [17],15%
same,growth inhibition,[11]; at 11.0 µM,95% (active)
same,growth inhibition,[11]; at 33.0 µM,99% (active)
same,growth inhibition,[11]; [18],100% (active)
same,growth inhibition,[11]; at 50.0 µM,99.5% (active)
same,growth inhibition,[11]; at 100.0 µM,99% (active)
same,growth inhibition,[12]; at 1.2 µM,-1%
same,growth inhibition,[12]; at 3.7 µM,17%
same,growth inhibition,[12]; at 11.0 µM,98% (active)
same,growth inhibition,[12]; at 33.0 µM,99% (active)
same,growth inhibition,[12]; at 100.0 µM,100% (active)
same,growth inhibition,[13]; at 1.2 µM,19%
same,growth inhibition,[13]; at 3.7 µM,11%
same,growth inhibition,[13]; at 11.0 µM,90% (active)
same,growth inhibition,[13]; at 33.0 µM,99% (active)
same,growth inhibition,[13]; at 100.0 µM,99% (active)
same,growth inhibition,[15]; [17],47%
same,growth inhibition,[15]; [18],99% (active)
same,growth inhibition,[15]; at 50.0 µM,99.3% (active)
same,growth inhibition,[16]; at 1.2 µM,40%
same,growth inhibition,[16]; at 3.7 µM,41%
same,growth inhibition,[16]; at 11.0 µM,91% (active)
same,growth inhibition,[16]; at 33.0 µM,98% (active)
same,growth inhibition,[16]; at 100.0 µM,97% (active)
